Screens (PubChem BioAssay)
rCAG RNA binder – molecules binding r(CAG) RNA repeats; r(CAG) RNA repeat, TO-PRO-1 dye displacement fluorescence; inhibition, % at 3 µM; 370,000 tested, 1.3% active; AID 651821;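 active means inhibition above the plate cutoff, the mean of all test compounds on that plate plus 3 SD, cut at about 35% in these data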;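 further: 0% = DMSO alone and 100% = 100 µM mitoxantrone as full dye displacement; higher means more dye released from RNA so lower well fluorescence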
GRIN3A LBD mod – NR3A (human) ligand-binding domain modulation; 340,000 tested, 2.5% active; NR3A LBD differential scanning fluorimetry, Tm shift; 0% = protein alone, 100% = glycine-bound protein; Tm shift relative to glycine control, % at 25 µM;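 active means melting temperature shift of at least 10% of the positive control shift, at one fixed dose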
NadD inh – NadD (S. aureus) enzyme inhibition; purified NadD enzyme, colorimetric absorbance read-out; inhibition, % at 20 µM; 360,000 tested, 0.78% active; in the data active means inhibition above about 26%
FAS TE block – blocks the thioesterase domain of human fatty acid synthase; inhibition, % at 15 µM; 360,000 tested, 0.67% active; P49327; recombinant FAS-TE, OMFH fluorogenic substrate, fluorescence endpoint;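 active means compounds whose normalised, plate-corrected inhibition of enzyme fluorescence in the single-dose primary screen is 50% or more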;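 further: 0% = DMSO with enzyme and 100% = substrate without enzyme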
Target sequence (P49327 whole entry, looked up, the tested form may be a part): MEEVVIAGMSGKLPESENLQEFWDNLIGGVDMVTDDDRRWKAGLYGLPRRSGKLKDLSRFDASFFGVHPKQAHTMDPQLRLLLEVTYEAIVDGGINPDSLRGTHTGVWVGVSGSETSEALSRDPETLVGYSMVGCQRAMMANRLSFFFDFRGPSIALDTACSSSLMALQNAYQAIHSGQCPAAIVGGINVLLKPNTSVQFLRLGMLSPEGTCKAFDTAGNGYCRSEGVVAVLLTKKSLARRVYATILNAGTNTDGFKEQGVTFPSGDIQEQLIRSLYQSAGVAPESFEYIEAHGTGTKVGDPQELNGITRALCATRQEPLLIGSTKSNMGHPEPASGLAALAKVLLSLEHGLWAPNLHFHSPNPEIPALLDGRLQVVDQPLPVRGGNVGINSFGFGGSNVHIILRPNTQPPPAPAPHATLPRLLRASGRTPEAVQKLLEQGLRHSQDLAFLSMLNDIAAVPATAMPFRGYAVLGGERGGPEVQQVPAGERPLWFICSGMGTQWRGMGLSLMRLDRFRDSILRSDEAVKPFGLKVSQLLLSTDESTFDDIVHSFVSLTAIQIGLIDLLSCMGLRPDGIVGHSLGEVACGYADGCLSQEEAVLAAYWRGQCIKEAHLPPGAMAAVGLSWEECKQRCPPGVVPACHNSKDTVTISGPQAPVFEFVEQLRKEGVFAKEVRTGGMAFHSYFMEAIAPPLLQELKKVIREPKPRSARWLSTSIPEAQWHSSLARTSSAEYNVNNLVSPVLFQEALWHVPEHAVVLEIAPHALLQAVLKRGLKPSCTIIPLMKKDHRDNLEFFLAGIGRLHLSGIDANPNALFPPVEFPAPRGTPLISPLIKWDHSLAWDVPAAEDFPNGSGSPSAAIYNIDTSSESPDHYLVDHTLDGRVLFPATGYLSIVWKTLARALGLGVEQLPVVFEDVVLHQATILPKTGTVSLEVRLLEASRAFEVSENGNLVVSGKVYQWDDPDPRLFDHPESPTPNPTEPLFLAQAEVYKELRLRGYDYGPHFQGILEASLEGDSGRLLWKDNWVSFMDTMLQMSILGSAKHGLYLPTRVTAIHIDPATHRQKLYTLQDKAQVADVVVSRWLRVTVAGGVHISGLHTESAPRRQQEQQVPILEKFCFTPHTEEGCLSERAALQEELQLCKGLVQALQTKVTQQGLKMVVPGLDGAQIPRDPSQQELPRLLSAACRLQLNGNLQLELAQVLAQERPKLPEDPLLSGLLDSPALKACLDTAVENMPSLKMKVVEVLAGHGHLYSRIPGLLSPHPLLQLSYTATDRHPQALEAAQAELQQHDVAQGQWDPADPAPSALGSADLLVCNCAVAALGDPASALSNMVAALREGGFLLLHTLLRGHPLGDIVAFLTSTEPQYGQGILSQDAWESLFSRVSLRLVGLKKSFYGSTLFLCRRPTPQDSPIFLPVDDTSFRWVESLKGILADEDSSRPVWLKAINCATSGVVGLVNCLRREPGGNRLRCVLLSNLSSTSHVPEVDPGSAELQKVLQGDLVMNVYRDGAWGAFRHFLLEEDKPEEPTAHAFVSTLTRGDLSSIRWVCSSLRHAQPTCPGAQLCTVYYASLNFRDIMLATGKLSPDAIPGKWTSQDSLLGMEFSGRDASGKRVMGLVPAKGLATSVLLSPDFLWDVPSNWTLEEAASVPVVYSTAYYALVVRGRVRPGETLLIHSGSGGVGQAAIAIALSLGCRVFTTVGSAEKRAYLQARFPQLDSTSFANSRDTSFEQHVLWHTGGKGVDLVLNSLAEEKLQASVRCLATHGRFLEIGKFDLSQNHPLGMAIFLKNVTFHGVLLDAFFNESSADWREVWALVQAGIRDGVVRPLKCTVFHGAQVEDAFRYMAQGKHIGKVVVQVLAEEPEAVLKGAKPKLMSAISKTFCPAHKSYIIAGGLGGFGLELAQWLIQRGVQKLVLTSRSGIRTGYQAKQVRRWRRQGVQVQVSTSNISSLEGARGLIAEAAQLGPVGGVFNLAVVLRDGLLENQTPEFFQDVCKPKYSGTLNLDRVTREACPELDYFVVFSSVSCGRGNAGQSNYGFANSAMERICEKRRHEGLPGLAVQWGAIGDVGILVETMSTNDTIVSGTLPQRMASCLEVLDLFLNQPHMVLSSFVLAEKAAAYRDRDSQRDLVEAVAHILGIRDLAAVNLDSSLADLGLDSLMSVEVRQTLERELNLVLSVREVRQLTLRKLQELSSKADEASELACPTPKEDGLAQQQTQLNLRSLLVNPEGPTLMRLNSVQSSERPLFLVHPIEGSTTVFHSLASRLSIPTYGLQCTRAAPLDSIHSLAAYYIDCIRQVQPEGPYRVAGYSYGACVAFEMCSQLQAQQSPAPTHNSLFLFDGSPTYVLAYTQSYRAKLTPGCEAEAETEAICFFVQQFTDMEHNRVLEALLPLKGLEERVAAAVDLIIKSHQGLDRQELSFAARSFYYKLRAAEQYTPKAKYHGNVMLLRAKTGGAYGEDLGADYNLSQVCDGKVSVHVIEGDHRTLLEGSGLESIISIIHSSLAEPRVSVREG
Active calls of the source: *; x = no result given. Hits are enriched below; roughly 4.3% of the tested compounds scored in any of these assays.

SMILES	rCAG RNA binder	GRIN3A LBD mod	NadD inh	FAS TE block
COC(=O)c1cc(-c2ccccc2OC)c(=O)n2c1CCC2	0.8	x	x	x
Nc1cc(Cl)nc(N/N=C/c2c(O)ccc3ccccc23)n1	29.2	27.7*	0.2	6.1
CCN(CC)C(=O)Oc1cc(=O)n(C)c2ccccc12	1.1	24.5*	-7.2	-10.1
Cc1cc([N+](=O)[O-])nn1CC(=O)Nc1sc2c(c1C(N)=O)CCCC2	6.3	0.6	4.3	0.7
COC(=O)[C@]12C[C@H](CC(=O)N3CCSCC3)C(=O)N(CCc3ccc(OC)c(OC)c3)C1=C[C@H](C(C)(C)C)O[C@@H]2C	-0.6	x	x	x
Cc1ccc(O)c(-c2cc3ccccc3[nH]2)c1	16.0	22.1*	-1.1	11.3
Cc1ccc(NC(=O)c2cccs2)cc1S(=O)(=O)Nc1cccc(Cl)c1	31.6	34.8*	2.4	31.7
O=C(c1cc(F)cc(F)c1)N1CCCC(c2nc(-c3cccs3)no2)C1 (centres undefined)	1.7	x	x	x
O=C(COCc1ccccc1)NC1CCCCN(Cc2cccc(Cl)c2)C1=O (centres undefined)	-2.9	x	x	x
Cc1cc(C)cc(N2C(=O)c3nccnc3C2=O)c1	-0.6	14.4*	-5.7	-11.5
CCCCCCCCN1C(=O)[C@@H](CC(=O)N2CCOCC2)C[C@@]2(C(=O)OC)C1=C[C@H](COCc1ccccc1)O[C@@H]2C	4.7	x	x	x
C/C(=N\Nc1cc(C)nc(-c2ccccc2O)n1)c1ccccc1O	3.8	26.2*	0.6	27.9
C=CCC[C@@H](Cc1ccc(F)cc1)C(=O)OC[C@@H](NC(=O)[C@@H](CC=C)CC(=O)N[C@@H](CO)Cc1ccccc1)C(C)(C)C	-7.8	-5.8	-6.2	9.3
Cc1ccc(N=Nc2c(O)ccc3n[nH]nc23)cc1	9.0	13.3*	-6.1	-1.8
O=C(N/N=C/c1cccs1)[C@H]1C[C@@H]1c1ccccc1	-2.5	22.0*	-2.2	-5.6
N#CCC[C@H]1CC[C@]2(CCCN(C(=O)c3ccco3)C2)O1	1.5	x	x	x
COc1ccc(NC(=O)C2CC(=O)N(CCc3ccc(Cl)cc3)C2)cc1 (centres undefined)	-5.7	11.7*	-0.4	0.6
CCc1ccc(NC(=O)Cc2ccc(NC3=NC4CS(=O)(=O)CC4S3)cc2)cc1 (centres undefined)	5.7	10.2*	-1.0	-5.5
COC(=O)c1cccc(Nc2cc(C)nc(-c3ccccc3O)n2)c1	7.5	16.8*	-3.5	33.5
O=C(Nc1ccc(COc2ccccc2)cc1)c1cccc([N+](=O)[O-])c1	-1.4	21.9*	2.5	16.5
Cn1c2ccccc2c2cc(C(=O)NNC(=O)CCl)sc21	7.2	-2.1	-14.5	-0.6
COc1ccc(Nc2nc(N)c([N+](=O)[O-])c(NC3CCCCC3)n2)cc1	17.7	10.9*	2.7	29.2
C=CCC[C@H](Cc1ccc(F)cc1)C(=O)OC[C@@H](NC(=O)[C@@H](CC=C)CC(=O)N[C@@H](CO)Cc1ccccc1)C(C)(C)C	-2.4	31.0*	-17.8	9.1
O=C1/C(=C\c2cc(Br)cc(Br)c2O)SC(=S)N1Cc1ccccc1	x	-2.0	42.1*	22.9
COC(=O)C[C@@H]1CC[C@H]2[C@@H](COc3ccc(NC(=O)c4cc(C)on4)cc3C(=O)N2C)O1	-0.9	x	x	x
SMILES	rCAG RNA binder	GRIN3A LBD mod	NadD inh	FAS TE block
CS(=O)(=O)N1N=C(c2cccs2)CC1c1ccccc1O (centres undefined)	0.1	-1.3	-3.0	-1.7
C=CCn1c(Cc2cccs2)nnc1SCC(=O)Nc1ccc2c(c1)OCO2	2.5	x	x	x
CCc1cc(=O)[nH]c(-n2[nH]c(-c3ccccc3)cc2=O)n1	16.8	-0.1	-0.3	-1.5
O=C(NCc1ccc(C(=O)N2CCOCC2)cc1)c1cccc(Br)c1	0.8	x	x	x
Nc1cccc(C(=O)OCC(=O)Nc2cccc3c2C(=O)c2ccccc2C3=O)c1	-2.6	33.3*	-1.5	-19.0
COc1cc(/C=C2\SC(=Nc3ccc(O)cc3)NC2=O)cc(OC)c1O	15.7	12.6*	4.8	-3.6
NC(=O)c1ncn([C@@H]2O[C@H](C(=O)N[C@H](Cc3ccccc3)C(=O)N3CCN(c4ccc(Cl)cn4)CC3)[C@@H](O)[C@H]2O)n1	0.7	x	x	x
Cc1ccccc1CN1CCCCC(NC(=O)c2cccc(C(F)(F)F)c2)C1=O (centres undefined)	-2.7	x	x	x
COc1ccc(/C=C/c2ccc3cccc(O)c3n2)cc1Br	7.8	37.0*	2.3	8.6
O=C1CCc2cc(S(=O)(=O)N3CCN(Cc4cccc5c4OCO5)CC3)ccc2N1	5.0	x	x	x
O=C(Nc1cccc(C(F)(F)F)c1)c1cc[n+]([O-])cc1	1.6	-0.9	-0.9	-4.5
N#CC(C#N)=C1C=C2C=C(N3CCCCC3)CCC2CC1 (centres undefined)	x	21.0*	x	x
Cc1cc(N/N=C/c2ccc(O)cc2O)nc(-c2ccccc2O)n1	x	35.1*	2.9	11.6
O=C(Nc1ccc(-c2cn3ccccc3n2)cc1)c1ccc(Cl)cc1	8.2	13.7*	12.0	-2.6
